Data as given in PubChem BioAssay AID504652 (National Center for Advancing Translational Sciences (NCATS), 2011).
Out of some 360,000 compounds screened, about 11,000 (3.1%) were called active. Shown is part of a subset that was picked to be rich in actives. Values without a mark were called inactive. Cut-off read from the data, not from the text of the source: active = activity change below about -30%; inactive = the rest.

Target: D(1A) dopamine receptor (Homo sapiens) (UniProt P21728)
Assay: Antagonist of Human D 1 Dopamine Receptor: qHTS
Settings: HEK293 TREx D1 cells, calcium flux, dopamine EC80; at 10 µM; stronger effect = lower value
Procedure, shortened: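 Inducible Hek293 Trex D1 cells (tetracycline, overnight, 30 C). Calcium dye 30–90 min RT. Antagonist mode: EC80 dopamine added after 180 s compound read.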
% is set by controls: 0 for no effect and ±100 for the full control effect.

Chain of D(1A) dopamine receptor (Homo sapiens) (P21728 whole entry, looked up): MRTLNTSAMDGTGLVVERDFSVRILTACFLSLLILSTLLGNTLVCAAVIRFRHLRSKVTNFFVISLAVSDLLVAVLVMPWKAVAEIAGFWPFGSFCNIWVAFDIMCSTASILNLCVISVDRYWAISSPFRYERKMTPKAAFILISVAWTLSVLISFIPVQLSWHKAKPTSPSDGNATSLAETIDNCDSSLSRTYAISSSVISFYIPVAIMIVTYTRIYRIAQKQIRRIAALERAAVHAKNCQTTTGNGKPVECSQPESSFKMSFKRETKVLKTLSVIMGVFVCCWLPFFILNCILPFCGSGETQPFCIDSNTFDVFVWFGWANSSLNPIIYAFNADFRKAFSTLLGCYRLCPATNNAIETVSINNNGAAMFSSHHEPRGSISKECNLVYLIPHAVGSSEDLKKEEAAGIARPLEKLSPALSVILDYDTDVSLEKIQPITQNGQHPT

| Compound | activity change, negative = inhibition |
| --- | --- |
| COc1ccc(C)cc1-n1c(-c2ccc(C)cc2)cc2c1CC(C)(C)CC2=O | 12.6% |
| Cc1cccc(N2CCN(C(=O)c3cc4c(=O)oc5ccccc5c4s3)CC2C)c1 (stereo not drawn) | -15.4% |
| CN(Cc1ccccc1)C(=O)c1ccc(COc2ccccc2)cc1 | -60.8% (active) |
| CCC(=O)Nc1ccc(S(=O)(=O)NCC2CCCO2)cc1 (stereo not drawn) | -9.18% |
| COc1cccc(CNS(=O)(=O)c2ccc3c(c2)CC(C)N3C(C)=O)c1 (stereo not drawn) | -35% (active) |
| O=S(=O)(NCC(c1ccccc1)N1CCc2ccccc21)c1ccccc1 (stereo not drawn) | 6.46% |
| CCCCC12CN3CC(C)(CN(C1)C3c1ccc(O)c(OC)c1)C2=O (stereo not drawn) | 3.82% |
| COC(=O)c1sccc1NC(=O)c1ccc(Cl)cc1 | 1.11% |
| CCN(CC)c1nc(-c2ccccc2)cc(C(F)(F)F)c1C#N | -72.6% (active) |
| COc1cccc(CNC(=O)Cc2csc3nc(-c4ccccc4)cn23)c1 | 8.74% |
| O=C(NCCc1ccc(Cl)cc1)c1cccc(N2CCCC2=O)c1 | -8.26% |
| CCn1c(C(=O)Nc2cc(Cl)ccc2C)cc2sc(Cl)cc21 | -0.309% |
| CCn1c2ccccc2c2nnc(N3CCN(c4cc(C)ccc4C)CC3)nc21 | -7.14% |
| CC(Sc1nn(-c2ccc(Cl)cc2)c(=S)s1)C(=O)NCC1CCCO1 (stereo not drawn) | -0.972% |
| Nc1c(C(=O)c2cccs2)sc2nsc(SCCN3CCCCC3)c12 | -42.4% (active) |
| Cc1oc2ncn(CC(C)C)c(=O)c2c1C(=O)N1CCN(c2ccccc2F)CC1 | -5.83% |
| Cc1nnc(C)n1-c1ccc(C(=O)Nc2cccc(Br)c2)cc1 | -6.55% |
| OCc1ccc(OCCCOc2cccc3cccnc23)cc1 | -4.17% |
| CCc1ccc(C(=O)CC2(O)C(=O)N(CCc3ccccc3)c3ccc(Br)cc32)cc1 (stereo not drawn) | 6.36% |
| Cc1ccc(NC2=C(Cl)C(=O)OC2OC(=O)c2ccccc2C)cc1 (stereo not drawn) | -33.8% (active) |
| Cc1ccc(CNC(=O)COc2ccc3c(c2)CCC3)cc1 | 0.495% |
| Cc1ccc2cccc(OCCCOc3ccccc3CO)c2n1 | -71.7% (active) |

| Compound | activity change, negative = inhibition |
| --- | --- |
| O=C(CSCc1cnn(-c2ccccc2)c1-n1cccc1)NCc1ccc(Cl)cc1 | 5.55% |
| Cc1ccc(C)c(N2CCN(C(=O)CN3C(=O)COc4ccc(S(=O)(=O)N5CCCCCC5)cc43)CC2)c1 | -0.74% |
| COc1cccc(NC(=O)CC2C(=O)NCCN2C(=S)Nc2ccc(F)cc2)c1 (stereo not drawn) | -8.91% |
| NS(=O)(=O)c1ccc2nc(NC(=O)COc3ccccc3)sc2c1 | -38.3% (active) |
| Cc1ccc(C(=O)NC(=S)Nc2ccc(N3CCOCC3)cc2)cc1 | -12.4% |
| Cc1cc(C(=O)Nc2ccc(C)c(S(=O)(=O)N3CCOCC3)c2)c2ccccc2n1 | 11.4% |
| O=C(COC(=O)c1cccc(Cl)c1)Nc1ccc2[nH]c(=O)[nH]c2c1 | 2.99% |
| CN(C)CCCNC(=S)N1CCC(c2nc3ccccc3[nH]2)CC1 | 7.97% |
| O=C(CSc1ccccc1)Nc1cccc(S(=O)(=O)N2CCCCC2)c1 | -39.5% (active) |
| CC(C)c1ccc(NS(=O)(=O)c2ccc3[nH]cc(C(=O)NC4CCCC4)c(=O)c3c2)cc1 | 19.6% |
| Cc1cccc(C(CC(=O)NCC2(c3ccccc3)CCCC2)c2ccccc2)c1O (stereo not drawn) | -31% (active) |
| O=C1C(C=NCC2CCCO2)=C(O)c2ccccc21 (stereo not drawn) | -0.787% |
| COc1ccc(C(=O)Nc2ccnn2C2CCN(Cc3ccncc3)CC2)cc1 | -37.3% (active) |
| COc1ccc2c(c1)CCc1c(C(=O)Nc3cc(C)ccc3O)noc1-2 | -13.5% |
| CCOC(=O)C1CCCN(C(=O)Cn2ncc3c(C)n(Cc4ccc(F)cc4)c(C)c3c2=O)C1 (stereo not drawn) | -36.8% (active) |
| C[C@H](NC(=O)C1CC(=O)N(c2ccc3c(c2)OCCO3)C1)C(=O)N1CCC(C(=O)O)CC1 (stereo partly drawn) | 9.3% |
| CCC(=O)N1c2ccccc2CC1C(=O)N1CCN(c2ccccc2F)CC1 (stereo not drawn) | 10.1% |
| COC(=O)c1scc(-c2ccc(C)cc2)c1S(=O)(=O)Nc1cc(Cl)c(OC)cc1OC | 10.2% |
| CCCNC(=O)C1CCC(Cn2c(=O)c3sccc3n(Cc3ccccc3F)c2=O)CC1 (stereo not drawn) | -11.6% |
| CCc1cccc(CC)c1NC(=O)Cn1c(=O)c(-c2cc(C)ccc2NC(C)=O)nc2ccccc21 | -15.1% |
| Cc1ccccc1-c1nc2cc(NC(=O)c3cccc(OCCC(C)C)c3)ccc2o1 | 0.754% |
| O=[N+]([O-])c1ccc(N2CCN(c3ccc(O)cc3)CC2)c(Cl)c1 | -19% |

| Compound | activity change, negative = inhibition |
| --- | --- |
| CCCOn1c(-n2nc(C)cc2C)nc2ccccc2c1=O | -4.18% |
| CCN(c1cccc(C)c1)S(=O)(=O)c1ccc(-c2coc(C)n2)cc1 | -16.9% |
| N#Cc1nc(-c2ccc(OCc3ccccc3)cc2)oc1NCCCN1CCOCC1 | -46.5% (active) |
| Cc1ccc(S(=O)(=O)N(Cc2nc(-c3ccc(Cl)cc3)no2)C2CCCCC2)cc1 | -2.35% |
| CCN1CCC(N(Cc2ccc(F)cc2)C(=O)Nc2cc(C)ccc2C)CC1 | -6.08% |
| Cc1ccc(S(=O)(=O)c2nnn3c2nc(N2CCN(c4ccccc4F)CC2)c2cc(Cl)ccc23)cc1C | -0.0376% |
| Cn1cc(CNC(=O)c2ccc(OC3CCN(Cc4ccccn4)CC3)cc2)cn1 | -41.2% (active) |
| Cc1cccc(NC(=O)Cn2c(C(F)(F)F)nc3ccccc32)c1C | -9.8% |
| CCN(CC)S(=O)(=O)c1cc(C(=O)Nc2ccccn2)ccc1C | 5.43% |
| CC(=O)Nc1ccc(NC(=O)C2CCCN(S(=O)(=O)c3ccc(Cl)cc3)C2)cc1 (stereo not drawn) | -19.3% |
| CCN(CCCNC(=O)c1c(C)oc2ncn(CC(C)C)c(=O)c12)Cc1ccccc1 | 0.919% |
| CCC(=O)N1c2ccccc2CC1C(=O)N1CCN(c2cccc(OC)c2)CC1 (stereo not drawn) | -5.92% |
| Oc1ccc(Cl)cc1C1C=C(c2ccc3c(c2)OCO3)NC(c2c(F)cccc2Cl)N1 (stereo not drawn) | -6.98% |
| COc1ccc(NC(=O)CC(NC(C)c2ccccc2)C(=O)O)cc1 (stereo not drawn) | -21.7% |
| Cc1cccc(NC(c2cccc(F)c2)c2ccc3ccc(C)nc3c2O)n1 (stereo not drawn) | -16.7% |
| CCN(CC)c1ccc(NC(=O)CN2CCN(CC(=O)Nc3ccc(Cl)cc3)CC2)cc1 | 7.6% |
| COc1ccccc1C(=O)NCCn1cc(SCc2ccccc2Cl)c2ccccc21 | -10.4% |
| O=c1[nH]c2cc(Br)ccc2n2cccc12 | 17.9% |
| CCCS(=O)(=O)N1CCCC(C(=O)NCc2ccco2)C1 (stereo not drawn) | 6.64% |
| CC(C)(C)C(=O)NCCCNc1ccc([N+](=O)[O-])cc1 | -35.6% (active) |
| CCOc1ccc(Nc2oc(/C=C/c3ccc(F)cc3)nc2C#N)cc1 | -2.32% |
| CCCN(CCC)CCNC(=O)c1ccc2c(c1)NC(=O)C(CS(=O)(=O)Cc1cccc(Br)c1)N2 (stereo not drawn) | -3.96% |

| Compound | activity change, negative = inhibition |
| --- | --- |
| O=C1N(Cc2ccccc2)c2ccc(Cl)cc2C1(O)c1c[nH]c2ccccc12 (stereo not drawn) | -8.31% |
| Cc1ccc(C(=O)N2CCc3cc(CNC(=O)c4ccc(Br)cc4)ccc32)cc1 | 3.02% |
| Cn1c(=O)c(=O)n(C)c2cc(S(=O)(=O)NCCN3CCN(c4ccccc4F)CC3)ccc21 | -46.1% (active) |
| CCN(C(=O)CSc1nnc(-c2ccncc2)o1)c1ccccc1 | -3.41% |
| COc1ccc(NC(=O)c2sc3nc(-c4cc5cccc(OC)c5oc4=O)[nH]c(=O)c3c2C)cc1 | 7.97% |
| COc1ccc(NC(=O)c2ccc3nc(C(C)C)oc3c2)cc1OC | 13.3% |
| COc1ccc(-c2noc(-c3ccc(N4CCN(c5ccccc5)CC4)c([N+](=O)[O-])c3)n2)cc1OC | -6.01% |
| CCOc1ccc(N(CC(=O)NCCc2ccc(OC)cc2)S(C)(=O)=O)cc1 | 6.98% |
| COc1ccc(NC(=O)c2ccc3oc(=O)c(S(=O)(=O)c4ccc(F)cc4)cc3c2)c(OC)c1 | 4.65% |
| O=C(NCCNc1ccc([N+](=O)[O-])cc1)c1cccc2c(Br)cccc12 | -63.4% (active) |
| COc1ccc(CC(=O)N2N=C(C)CC2(O)C(F)(F)F)cc1 (stereo not drawn) | -2.03% |
| COc1cc(C)c(S(=O)(=O)N2CCOCC2)c(C)c1C | -2.39% |
| Cc1ccc(N(CC(=O)NCC(C)c2ccccc2)S(=O)(=O)N(C)C)cc1 (stereo not drawn) | -3.48% |
| CCCCN1CC(c2nc3ccccc3n2CCCCOc2ccc(C)cc2C)CC1=O (stereo not drawn) | -5.31% |
| COc1ccc(OC)c(S(=O)(=O)Nc2c(C)nn(C)c2C)c1 | 2.31% |
| COc1cccc(CN(C)CC2CCCN(CCc3ccc(Cl)cc3)C2)c1OC (stereo not drawn) | -79.9% (active) |
| CCC(=O)N1CCc2cc(Br)cc(S(=O)(=O)Nc3ccc(C)cc3C)c21 | 2.58% |
| Cc1ccc(-n2c3nc(=O)[nH]c(=O)c-3cc3c(Cl)cccc32)cc1 | 7.04% |
| O=C(NCc1ccc2c(c1)CCN2C(=O)c1ccccc1)Nc1cc(F)ccc1F | 1.84% |
| Nc1cc(N)nc(SCC(=O)Nc2cccc(S(=O)(=O)N3CCCCC3)c2)n1 | -7.32% |
| Cc1ccccc1NC(=S)N(CCCN1CCOCC1)Cc1cccs1 | -5.87% |
| CC(C)Oc1ccc(NC(=O)c2cc3ccccc3o2)cc1 | -61.7% (active) |
